In PubChem BioAssay (NCATS):
Results filed as inconclusive are left out. The source made the active and inactive calls. The call rests on the fitted dose curve; in most records, active means well fitted curve in the direction sought with a large enough effect; inconclusive means small, poorly fitted or top-dose-only effect, or another doubt; inactive means no such curve, though single readings can be large; an effect the other way counts as inactive or inconclusive.

Experiments:
[1] = Quantitative High-Throughput drug screen in 47 multiple myeloma cell lines against the NCATS MIPE library collection: FR4_PLB cell viability assay (AID 1918924; further: nearly all actives have a fitted effect of over 35% in size)
Outline: (§1)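 Inhibition of cell viability is measured here. Each line was plated at 500 cells per well, treated with MIPE 4.0 drugs, kept 48 hours at 37C, then assayed for ATP content by CellTiter-Glo luminescence.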

[2] = Quantitative High-Throughput drug screen in 47 multiple myeloma cell lines against the NCATS MIPE library collection: Delta47_JCRB cell viability assay (AID 1918925; further: nearly all actives have a fitted effect of over 45% in size)
Outline: (§2)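 qHTS of the MIPE 4.0 collection: 500 myeloma cells/well, 48 h drug exposure at 37C in 5% CO2, then CellTiter-Glo for 5 min at room temperature before luminescence reading.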

[3] = Quantitative High-Throughput drug screen in 47 multiple myeloma cell lines against the NCATS MIPE library collection: EJM_DSMZ cell viability assay (AID 1918926; further: nearly all actives have a fitted effect of over 30% in size)
Outline: as §2

[4] = Quantitative High-Throughput drug screen in 47 multiple myeloma cell lines against the NCATS MIPE library collection: ARP1_JJKsccF8 cell viability assay (AID 1918928; further: nearly all actives have a fitted effect of over 40% in size)
Outline: (§3)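 Myeloma cells at 500 per well in 1536-well format treated with MIPE 4.0 library by pin transfer for 48 h at 37C, 5% CO2. Viability from ATP luminescence (CellTiter-Glo), normalized to DMSO (100%) and media-only (0%) wells.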

[5] = Quantitative High-Throughput drug screen in 47 multiple myeloma cell lines against the NCATS MIPE library collection: KHM11_PLB cell viability assay (AID 1918962); further: nearly all actives have a fitted effect of over 35% in size
Outline: as §1

[6] = Quantitative High-Throughput drug screen in 47 multiple myeloma cell lines against the NCATS MIPE library collection: INA6_PLB cell viability assay (AID 1918965; further: nearly all actives have a fitted effect of over 55% in size)
Outline: as §2

[7] = Quantitative High-Throughput drug screen in 47 multiple myeloma cell lines against the NCATS MIPE library collection: JJN3_DSMZ cell viability assay (AID 1918966; further: nearly all actives have a fitted effect of over 50% in size)
Outline: as §2

[8] = Quantitative High-Throughput drug screen in 47 multiple myeloma cell lines against the NCATS MIPE library collection: H1112_PLB cell viability assay (AID 1918967; further: nearly all actives have a fitted effect of over 30% in size)
Outline: as §2

[9] = Quantitative High-Throughput drug screen in 47 multiple myeloma cell lines against the NCATS MIPE library collection: Karpas25_ECACC cell viability assay (AID 1918968; further: nearly all actives have a fitted effect of over 35% in size)
Outline: as §2

[10] = Quantitative High-Throughput drug screen in 47 multiple myeloma cell lines against the NCATS MIPE library collection: KMS12BM_JCRB cell viability assay (AID 1918971); further: nearly all actives have a fitted effect of over 35% in size
Outline: as §1

[11] = Quantitative High-Throughput drug screen in 47 multiple myeloma cell lines against the NCATS MIPE library collection: ARD_JJKsccE7 cell viability assay (AID 1918929)
Outline: as §2

[12] = Quantitative High-Throughput drug screen in 47 multiple myeloma cell lines against the NCATS MIPE library collection: Karpas620_DSMZ cell viability assay (AID 1918959); further: nearly all actives have a fitted effect of over 30% in size
Outline: as §1

[13] = Quantitative High-Throughput drug screen in 47 multiple myeloma cell lines against the NCATS MIPE library collection: KMM1_JCRB cell viability assay (AID 1918960); further: nearly all actives have a fitted effect of over 30% in size
Outline: as §3

[14] = Quantitative High-Throughput drug screen in 47 multiple myeloma cell lines against the NCATS MIPE library collection: JIM3_ECACC cell viability assay (AID 1918963; further: nearly all actives have a fitted effect of over 35% in size)
Outline: as §1

[15] = Quantitative High-Throughput drug screen in 47 multiple myeloma cell lines against the NCATS MIPE library collection: JIM1_ECACC cell viability assay (AID 1918964)
Outline: as §2

[16] = Quantitative High-Throughput drug screen in 47 multiple myeloma cell lines against the NCATS MIPE library collection: KMS12PE_JCRB cell viability assay (AID 1918972); further: nearly all actives have a fitted effect of over 30% in size
Outline: as §2

[17] = Quantitative High-Throughput drug screen in 47 multiple myeloma cell lines against the NCATS MIPE library collection: AMO1_DSMZ cell viability assay (AID 1918927; further: nearly all actives have a fitted effect of over 30% in size)
Outline: as §2

[18] = Quantitative High-Throughput drug screen in 47 multiple myeloma cell lines against the NCATS MIPE library collection: KMS27_JCRB cell viability assay (AID 1918970); further: nearly all actives have a fitted effect of over 30% in size
Outline: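 ATP-based viability (CellTiter-Glo luminescence) is measured in cells treated 48 h with approved and investigational drugs at 37 °C. Controls are DMSO-only wells for full viability and media-only wells for none.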

[19] = Quantitative High-Throughput drug screen in 47 multiple myeloma cell lines against the NCATS MIPE library collection: Karpas417_ECACC cell viability assay (AID 1918961); conditions: Karpas417 myeloma viability, CellTiter-Glo ATP luminescence, 48 h; viability (% of DMSO): at 45.8 µM (top of the series)
Outline: as §2
Potency means the concentration at half of the fitted maximal effect.

SMILES | Potency [1] | Potency [2] | Potency [3] | Potency [4] | Potency [5] | Potency [6] | Potency [7] | Potency [8] | Potency [9] | Potency [10] | Potency [11] | Potency [12] | Potency [13] | Potency [14] | Potency [15] | Potency [16] | Potency [17] | Potency [18] | Potency [19]
C=CC(=O)Nc1cc2c(Nc3ccc(F)c(Cl)c3)ncnc2cc1OCCCN1CCOCC1 | 14.8 µM (active) | 2.96 µM (active) | 7.43 µM (active) | 5.9 µM (active) | inactive | 0.833 µM (active) | 16.6 µM (active) | 4.69 µM (active) | 2.64 µM (active) | 14.8 µM (active) | – | – | – | – | – | – | – | – | –
CC1=C(CO)C(=O)O[C@@H]([C@@H](C)[C@H]2CC[C@H]3[C@@H]4C[C@H]5O[C@]56[C@@H](O)C=CC(=O)[C@]6(C)[C@@H]4CC[C@]23C)C1 | 0.372 µM (active) | 0.148 µM (active) | 0.235 µM (active) | 0.166 µM (active) | 0.209 µM (active) | 0.105 µM (active) | 0.662 µM (active) | 0.418 µM (active) | 0.132 µM (active) | 0.372 µM (active) | inactive | inactive | inactive | 0.209 µM (active) | inactive | inactive | – | – | –
CCCCc1nc2cc(C=CC(=O)NO)ccc2n1CCN(CC)CC | 0.0833 µM (active) | 0.469 µM (active) | 1.32 µM (active) | 0.148 µM (active) | 1.48 µM (active) | – | 0.743 µM (active) | 1.87 µM (active) | 0.372 µM (active) | 0.059 µM (active) | – | – | – | 2.64 µM (active) | – | – | – | – | –
C[C@@H]1CN(CC(=O)Nc2ccc3c(c2)Cc2cccc(-c4cc(=O)cc(N5CCOCC5)o4)c2S3)C[C@H](C)O1 | 16.6 µM (active) | 2.64 µM (active) | – | – | – | 11.8 µM (active) | – | – | – | 20.9 µM (active) | 18.7 µM (active) | – | 10.5 µM (active) | 13.2 µM (active) | – | 13.2 µM (active) | 5.26 µM (active) | 18.7 µM (active) | –
CC(O)C1C(=O)N2C(C(=O)O)=C(SC3CNC(C(=O)N(C)C)C3)C(C)C12 (stereo not drawn) | inactive | inactive | inactive | – | inactive | inactive | – | inactive | – | inactive | inactive | inactive | inactive | inactive | – | – | – | inactive | –
CCN1CCN(CC(=O)Nc2ccc(-c3cccc4c(=O)cc(N5CCOCC5)oc34)c3sc4ccccc4c23)CC1 | 1.48 µM (active) | 0.418 µM (active) | 13.2 µM (active) | 0.264 µM (active) | 0.0526 µM (active) | – | 3.72 µM (active) | 6.62 µM (active) | 0.264 µM (active) | 1.05 µM (active) | 0.0118 µM (active) | – | 0.132 µM (active) | 1.18 µM (active) | 0.469 µM (active) | 2.35 µM (active) | – | 0.418 µM (active) | –
COc1cc(C(=O)NS(=O)(=O)c2ccccc2C)ccc1Cc1cn(C)c2ccc(NC(=O)OC3CCCC3)cc12 | 23.5 µM (active) | 14.8 µM (active) | 16.6 µM (active) | 18.7 µM (active) | 10.5 µM (active) | 10.5 µM (active) | – | 20.9 µM (active) | 8.33 µM (active) | 26.4 µM (active) | – | inactive | – | 16.6 µM (active) | inactive | – | – | – | inactive
Nc1ccc(C(=O)c2cc3c(ccc4ccccc43)[nH]2)cc1 | 1.18 µM (active) | 1.87 µM (active) | 4.18 µM (active) | 2.96 µM (active) | – | 2.64 µM (active) | 7.43 µM (active) | – | 3.72 µM (active) | 2.64 µM (active) | – | – | – | 2.64 µM (active) | – | – | – | – | –
c1cc(-c2cnn3cc(-c4ccc(OCCN5CCCCC5)cc4)cnc23)ccn1 | 11.8 µM (active) | 2.09 µM (active) | 16.6 µM (active) | 16.6 µM (active) | 1.48 µM (active) | 1.87 µM (active) | – | 2.96 µM (active) | 2.96 µM (active) | 16.6 µM (active) | inactive | inactive | inactive | 3.72 µM (active) | – | inactive | – | inactive | –
CC(C)c1ccccc1Cc1cc(C(=O)Nc2ccc(S(=O)(=O)c3ccccc3C(C)(C)C)cc2)c(O)c(O)c1O | 9.35 µM (active) | 7.43 µM (active) | – | 14.8 µM (active) | 7.43 µM (active) | 5.26 µM (active) | 14.8 µM (active) | 6.62 µM (active) | 3.72 µM (active) | 3.72 µM (active) | inactive | inactive | inactive | 4.18 µM (active) | inactive | inactive | – | inactive | –
CNC(=O)c1cc(Oc2ccc(NC(=O)Nc3cc(C(C)(C)C)nn3-c3ccc4ncccc4c3)c(F)c2)ccn1 | 4.69 µM (active) | 5.9 µM (active) | 6.62 µM (active) | 8.33 µM (active) | – | 3.32 µM (active) | 2.96 µM (active) | 4.18 µM (active) | 6.62 µM (active) | 5.9 µM (active) | 9.35 µM (active) | 23.5 µM (active) | 16.6 µM (active) | 3.32 µM (active) | 7.43 µM (active) | 16.6 µM (active) | – | 23.5 µM (active) | 9.35 µM (active)
